mHTT CaM bind – disrupts binding of mutant huntingtin to calmodulin; P42858; AlphaScreen His-mHTT/GST-CaM binding, luminescence; inhibition, % at 15 µM; 190,000 tested, 3.6% active
Target sequence (P42858 whole entry, looked up, change not shown): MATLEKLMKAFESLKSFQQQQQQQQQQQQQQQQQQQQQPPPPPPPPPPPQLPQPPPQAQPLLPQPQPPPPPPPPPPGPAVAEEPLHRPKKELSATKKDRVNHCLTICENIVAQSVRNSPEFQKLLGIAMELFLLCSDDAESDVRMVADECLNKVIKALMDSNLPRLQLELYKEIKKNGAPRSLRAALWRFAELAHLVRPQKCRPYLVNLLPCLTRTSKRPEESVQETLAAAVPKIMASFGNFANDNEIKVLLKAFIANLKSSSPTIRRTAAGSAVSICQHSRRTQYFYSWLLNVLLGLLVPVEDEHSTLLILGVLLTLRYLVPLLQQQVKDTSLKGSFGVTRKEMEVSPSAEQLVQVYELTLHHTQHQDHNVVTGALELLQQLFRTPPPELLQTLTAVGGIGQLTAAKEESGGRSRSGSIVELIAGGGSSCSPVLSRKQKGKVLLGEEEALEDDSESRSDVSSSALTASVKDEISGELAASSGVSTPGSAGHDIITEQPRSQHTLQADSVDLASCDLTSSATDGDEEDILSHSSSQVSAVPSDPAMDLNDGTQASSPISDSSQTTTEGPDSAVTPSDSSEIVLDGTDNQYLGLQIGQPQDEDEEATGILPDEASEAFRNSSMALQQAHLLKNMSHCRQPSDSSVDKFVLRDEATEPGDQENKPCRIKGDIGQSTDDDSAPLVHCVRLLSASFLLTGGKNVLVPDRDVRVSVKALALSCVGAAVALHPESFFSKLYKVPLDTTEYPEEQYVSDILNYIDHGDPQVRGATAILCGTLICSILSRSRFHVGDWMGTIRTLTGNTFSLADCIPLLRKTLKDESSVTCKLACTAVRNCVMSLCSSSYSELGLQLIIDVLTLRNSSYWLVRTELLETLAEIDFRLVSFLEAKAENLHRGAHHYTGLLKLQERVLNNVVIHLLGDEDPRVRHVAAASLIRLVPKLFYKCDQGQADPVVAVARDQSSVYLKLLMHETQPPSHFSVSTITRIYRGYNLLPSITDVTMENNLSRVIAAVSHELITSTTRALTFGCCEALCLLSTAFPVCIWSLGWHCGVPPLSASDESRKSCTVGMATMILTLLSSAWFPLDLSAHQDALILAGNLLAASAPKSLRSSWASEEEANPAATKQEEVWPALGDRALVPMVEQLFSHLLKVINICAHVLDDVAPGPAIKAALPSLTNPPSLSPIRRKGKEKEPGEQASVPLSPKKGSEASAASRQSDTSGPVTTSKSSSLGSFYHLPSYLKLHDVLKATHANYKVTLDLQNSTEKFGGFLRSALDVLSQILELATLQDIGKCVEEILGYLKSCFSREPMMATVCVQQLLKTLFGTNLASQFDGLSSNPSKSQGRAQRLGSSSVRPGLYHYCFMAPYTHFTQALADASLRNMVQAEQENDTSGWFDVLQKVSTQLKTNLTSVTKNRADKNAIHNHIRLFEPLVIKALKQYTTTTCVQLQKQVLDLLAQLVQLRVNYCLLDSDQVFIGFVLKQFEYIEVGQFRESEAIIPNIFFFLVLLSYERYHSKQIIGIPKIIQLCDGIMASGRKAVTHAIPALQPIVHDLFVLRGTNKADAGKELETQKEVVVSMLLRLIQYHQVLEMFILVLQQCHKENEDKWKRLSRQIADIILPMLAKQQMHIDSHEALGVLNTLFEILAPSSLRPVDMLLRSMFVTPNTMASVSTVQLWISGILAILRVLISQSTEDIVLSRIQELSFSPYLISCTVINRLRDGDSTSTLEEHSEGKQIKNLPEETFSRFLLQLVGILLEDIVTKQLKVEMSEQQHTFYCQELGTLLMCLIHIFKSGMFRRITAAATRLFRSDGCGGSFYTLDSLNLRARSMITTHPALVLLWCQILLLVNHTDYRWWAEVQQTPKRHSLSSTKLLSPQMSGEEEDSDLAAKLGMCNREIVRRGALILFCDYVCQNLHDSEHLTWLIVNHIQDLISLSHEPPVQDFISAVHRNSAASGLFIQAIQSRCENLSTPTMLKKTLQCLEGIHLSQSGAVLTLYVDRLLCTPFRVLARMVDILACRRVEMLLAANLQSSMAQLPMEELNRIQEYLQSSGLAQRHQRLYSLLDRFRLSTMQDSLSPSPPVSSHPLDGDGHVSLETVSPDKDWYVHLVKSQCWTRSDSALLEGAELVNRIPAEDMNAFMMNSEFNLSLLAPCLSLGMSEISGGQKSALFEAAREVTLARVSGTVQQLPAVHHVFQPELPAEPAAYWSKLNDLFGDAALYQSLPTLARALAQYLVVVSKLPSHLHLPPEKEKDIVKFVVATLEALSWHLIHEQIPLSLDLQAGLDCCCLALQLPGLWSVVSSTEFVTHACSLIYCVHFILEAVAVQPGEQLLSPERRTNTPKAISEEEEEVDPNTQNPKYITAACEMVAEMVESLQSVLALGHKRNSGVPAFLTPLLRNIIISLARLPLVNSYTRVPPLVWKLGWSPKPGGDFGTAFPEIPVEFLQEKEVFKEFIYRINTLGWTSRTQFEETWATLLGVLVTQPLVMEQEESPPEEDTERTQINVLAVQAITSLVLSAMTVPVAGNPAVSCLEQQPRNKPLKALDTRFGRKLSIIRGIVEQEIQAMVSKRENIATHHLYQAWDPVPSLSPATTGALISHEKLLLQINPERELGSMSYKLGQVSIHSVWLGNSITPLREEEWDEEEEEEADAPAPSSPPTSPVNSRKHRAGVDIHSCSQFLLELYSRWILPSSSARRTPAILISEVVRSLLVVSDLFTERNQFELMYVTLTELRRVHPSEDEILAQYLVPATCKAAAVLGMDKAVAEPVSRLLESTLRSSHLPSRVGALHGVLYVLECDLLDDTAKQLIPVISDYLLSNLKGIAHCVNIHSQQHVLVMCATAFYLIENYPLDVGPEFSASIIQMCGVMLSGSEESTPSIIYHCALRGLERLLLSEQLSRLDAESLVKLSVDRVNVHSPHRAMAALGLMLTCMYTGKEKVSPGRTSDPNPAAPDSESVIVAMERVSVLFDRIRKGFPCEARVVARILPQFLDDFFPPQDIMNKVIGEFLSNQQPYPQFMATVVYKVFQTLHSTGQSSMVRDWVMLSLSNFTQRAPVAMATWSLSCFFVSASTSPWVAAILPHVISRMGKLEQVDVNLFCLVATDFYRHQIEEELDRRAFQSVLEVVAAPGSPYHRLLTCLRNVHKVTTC
Pf apPOL block – Pf-apPOL DNA polymerase inhibition; inhibition, % at 10 µM; AID 1794808; 210,000 tested, 0.25% active; Recombinant Pf-apPOL, molecular beacon fluorescence, 1.5 h
A number is an active result; . = inactive; / = no result shown. Shown are actives, neighbours in structure and some others; about 3.5% of the full set was active somewhere. Cut-off read from the data, not from the text of the source: active = inhibition above about 50%; inactive = the rest.

SMILES	mHTT CaM bind	Pf apPOL block
C=CCN1C(=O)C2C3c4ccccc4C(C)(c4ccccc43)C2C1=O (centres undefined)	.	.
O=C1OCCN1C(=O)[C@H]1[C@H](c2ccc(F)cc2)C(c2ccc(F)cc2)=NN1c1ccc(Br)cc1	54	.
C#CCN1C(=O)C2(C(C#N)=C(N)OC3=C2C(=O)CC(C)(C)C3)c2ccccc21 (centres undefined)	.	.
O=C(NCCc1ccccc1)N1CCCC1c1ccc(Cl)cc1 (centres undefined)	.	.
O=[N+]([O-])c1ccc(Nc2nc(-c3ccncc3)cs2)cc1	.	.
COC(=O)C1=C(C(=O)OC)[C@]2([C@@H]3C/C=C\CN[C@@H](Cc4ccccc4)C(=O)N3Cc3ccccc3)C=C[C@H]1O2	.	.
O=C(O)C1C2CCC(C2)C1C(=O)Nc1nc(-c2ccc(F)cc2F)cs1 (centres undefined)	.	.
COc1ccc(C)cc1NCc1ccc(SC)cc1	59	.
CC(C)[C@@H](COc1ccccc1)N1CCN(Cc2ccccc2)CCC1=O	.	.
CCOc1ccc(-c2[nH]nc3c2C(c2ccc(F)cc2)C(C#N)=C(N)O3)c(OCC)c1 (centres undefined)	.	.
COc1cccc(C(=O)N2CCC(CCOc3ccc(F)cc3)CC2)c1	.	.
COc1cccc(C=C2Oc3cc(OCC(=O)OCc4ccccc4)ccc3C2=O)c1OC	.	.
COc1ccccc1CN1COc2ccc3c(c2C1)OC(=Cc1cccnc1)C3=O	.	.
c1ccc(C2C3=C(CCCC3)Nc3nc4ccccc4n32)cc1 (centres undefined)	100.0	.
COc1ccc2c(c1)c(=O)oc1cc3occ(-c4ccc(Cl)cc4)c3cc12	.	.
O=[N+]([O-])c1cc2c(cc1C=Nc1ccccc1)OCO2	78	.
CCc1[nH]nc(-c2ccc(OC)cc2OC)c1NC(C)=O	97	84
O=C(CN1C(=O)CC(c2ccccc2)=Nc2cccnc21)Nc1ccccc1Cl	.	65
CC(=O)c1ccc2c(c1)C1C=CCC1C(c1ccc(Cl)cc1Cl)N2 (centres undefined)	.	.
Cc1ccc(C(=O)NC2CCN(c3nnc4ccc(C(F)(F)F)cn34)CC2)cc1	.	.
CSc1nnc2c(n1)OC(c1ccc(C(=O)O)cc1)Nc1ccc(Br)cc1-2 (centres undefined)	.	.
O=C(CCS(=O)(=O)c1ccccc1)N1CC(c2nc(-c3cnccn3)no2)C1	.	.
COc1ccc(NC(=O)CSc2nccn2C)cc1	.	.
COc1ccccc1C1=NOC(C(=O)Nc2cccc(O)c2)C1 (centres undefined)	.	.
CN(C)/C=C1\C(=O)N(c2ccc([N+](=O)[O-])cc2)N=C1c1ccccc1	.	59.0
SMILES	mHTT CaM bind	Pf apPOL block
Cc1cccc(NCc2ccc([N+](=O)[O-])cc2)c1	.	.
O=[N+]([O-])c1cccc(-c2ccc(CN3CCN(c4ccccc4)CC3)o2)c1	56	.
Cc1ccc(CNC(=O)c2cnn3c(C)c(Cc4cccc(Br)c4)c(C)nc23)cc1	.	.
Cc1cccc(OCC(=O)N2CCC(Cc3nnc(-c4ccccc4)o3)CC2)c1	.	.
Cc1ccc(N=C2C(=O)N(CN3CCOCC3)c3ccccc32)cc1C	58.0	.
O=C(NCCn1ccc2ccccc21)c1c(F)cccc1F	.	.
COc1ccc(C2=NN(CN3C(=O)C(=O)c4ccccc43)C(c3ccccc3Cl)C2)cc1 (centres undefined)	76.0	.
O=C(Cc1ccccc1)Nc1ccc(Nc2ccccc2)cc1	61.6	.
Cc1cc2c(c(C)c1Br)C(c1ccc3c(c1)OCO3)CC(=O)O2 (centres undefined)	.	.
C=CCOc1cc(Br)c(C=O)cc1OC	.	.
O=C(Nc1cnc(N2CCCC2)nc1)c1cccs1	.	.
COc1ccc(C(NC(=O)/C=C/c2ccc3c(c2)OCO3)C(=O)Nc2ccc(C(C)C)cc2)cc1 (centres undefined)	.	.
Fc1cccc2c1N[C@@H](c1c3ccccc3cc3ccccc13)[C@H]1CC=C[C@@H]21	.	/
Oc1ccccc1C1OC2CCCCC2C2=CCCCC21 (centres undefined)	.	.
Cc1ccc(Nc2nc(-c3ccncc3)cs2)cc1	.	.
COc1ccc(Cl)cc1N1CCN(C(=O)c2ccc(F)cc2)C(C)C1=O (centres undefined)	.	.
CCCn1c(C(=O)N2CCOCC2)cc2sc(C)cc21	.	.
O=C(Nc1ccccc1)c1c(Cl)cc(Cl)nc1Cl	.	.
Nc1c(Br)c(Br)c(N)c2c1C(=O)c1ccccc1C2=O	.	.
O=C1N=C(N2CCOCC2)S/C1=C/C1=Cc2ccccc2OC1	52.0	.
CC(=O)Nc1ccc2c(c1)ncn2-c1ccccc1	.	.
COc1ccc(NC(=O)N2CCN(c3ccc(-n4nc(C)cc4C)nn3)CC2)cc1	.	.
CC(NC(=O)NC(=O)Cc1ccccc1)c1ccccc1 (centres undefined)	.	.
N#CCc1nc(-c2ccccn2)n[nH]1	/	.
COc1ccc(NC(=O)c2cnn3c(C(F)(F)F)cc(-c4ccc(C)cc4)nc23)c(OC)c1	.	.
SMILES	mHTT CaM bind	Pf apPOL block
Cc1cccc(NC(=O)C2CCN(c3ncc(-c4ccccc4)cn3)CC2)c1	.	.
COc1ccc(C2=N/C(=C\c3ccccc3[N+](=O)[O-])C(=O)O2)c(Cl)c1	.	77
COc1ccc(/C=C/C(=O)Nc2c3c(nn2-c2ccc([N+](=O)[O-])cc2)CSC3)cc1OC	.	.
CCOc1ccc(NS(=O)(=O)c2ccc(Cl)c(C)c2Cl)cc1	.	.
NS(=O)(=O)c1cccc(N(S(=O)(=O)c2cc(Cl)sc2Cl)S(=O)(=O)c2cc(Cl)sc2Cl)c1	/	.
Cc1cccc(N=c2scc(-c3ccc(F)cc3)n2CCO)c1	65.0	.
O=C(Nc1nnc(-c2cc(Cl)sc2Cl)o1)C1COc2ccccc2O1 (centres undefined)	81	.
NC(=O)c1ccc[n+](CC(=O)Nc2ccc(C(=O)O)cc2)c1	.	.
CCc1ccc(-n2[nH]c(=O)c(C=c3c(C)c(C#N)c4nc5ccccc5n4c3=O)c2O)cc1	57.0	.
CC(C)C(=O)Nc1cccc(NC(=O)CSc2ccc(Cl)cc2)c1	.	.
COc1ccccc1NC1=C(Cl)C(=O)c2ccccc2C1=O	/	.
COc1ccc(C2=NN(CN3C(=O)C(=O)c4ccccc43)C(c3cccc([N+](=O)[O-])c3)C2)cc1 (centres undefined)	96.0	.
COC(=O)C1C(=O)C2=C(CC1C)NC(C)=C(C(=O)OC1CCCCC1)C2c1ccc(O)c(OC)c1 (centres undefined)	.	.
NNc1nnc(-c2ccccc2)c2ccccc12	68	.
CCOc1ccccc1C1CC(c2ccccc2)Nc2ncnn21 (centres undefined)	.	.
CCC(=O)N1c2ccc(S(=O)(=O)Nc3ccc(C)c(C)c3)cc2CC1C (centres undefined)	.	.
NS(=O)(=O)c1cc2c3c(c1)C1C=CCC1C(c1ccc([N+](=O)[O-])cc1)N3CC1CC=CC21 (centres undefined)	63	.
Cc1[nH]nc(-c2ccc(OC(C)C)cc2O)c1Oc1ccccc1	67.0	.
CCSc1nnc(NC(=O)CC(NC(=O)C(F)(F)F)c2ccc(OC)cc2)s1 (centres undefined)	.	.

Bioassay records as filed in PubChem BioAssay.
